# Test results: PubChem BioAssay
# “And” between values parts separate entries of the source, which are not always exact repeats. Identical values can stand only once. Inconclusive results are not listed. For some of these results: Potency and affinity values are given separately. The source made the active and inactive calls. Cut-off read from the data, not from the text of the source, unless noted: active = parasite load remaining mostly below about 12% (no sharp cut-off); inactive = mostly above about 10%.
# How the values were obtained:
# [1] = hESC survival regulators, cell-based (AID 493140; call rule not given here;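 note: cells exposed to compounds for four days before counting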); conditions: human embryonic stem cell survival screen; stronger effect = higher value
# [2] = liver-stage malaria parasite growth inhibition, primary screen, cell-based, HepG2, luciferase luminescence, HepG2 viability (AID 624349);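 note: 100% = mean of DMSO negative control wells on the same plate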; conditions: P. berghei liver stage in HepG2, luciferase luminescence, concentration not given here; parasite load remaining: stronger effect = lower value; viability: measured here: HepG2 viability without parasites
# [3] = sensitizers of A549 cells to miR-34 induction, primary screen, imaging, A549 dox-inducible miR-34, nuclei and caspase counts (AID 1347080;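 active = compounds whose cell count with miR-34 switched on is under 0.7 times the count with it off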); conditions: A549 miR-34 inducible, Hoechst nuclei count, 48 h
# [4] = survival rescue of mitochondrial mutant cells in low glucose, primary screen, MELAS cybrids, Rieske KO mouse fibroblasts, CellTiter-Glo (AID 1508586;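 active = mean z-score across replicates of 1.96 or higher in either the MELAS or the Rieske mutant cell line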;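 note: z relative to plate mean and SD of compound and empty wells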)
# [5] = Cy5 fluorescence interference with SSB-bound oligo, artefact control for HCV NS3 helicase inhibitor project, biochemical, NIH Clinical Collection, E. coli SSB (AID 743268; call rule not given here)
# [6] = tested on: Hepatitis C virus NS3 helicase; experiment: HCV NS3 helicase inhibitors, primary screen, biochemical, fluorescence polarization, NIH Clinical Collection (AID 743270; call rule not given here); conditions: NS3 helicase binding to Cy5-dT15 DNA, stronger effect = higher value, concentration not given here
# [7] = target: Single-stranded DNA-binding protein (Escherichia coli (strain K12)) (UniProt P0AGE0); experiment: E. coli SSB displacement from DNA, counter-screen for HCV NS3 helicase inhibitor project, biochemical, fluorescence polarization, NIH Clinical Collection (AID 743271; in the data active = inhibition above about 28%); conditions: stronger effect = higher value, concentration not given here
# [8] = fluorescence interference in NS3h assay format, artefact control for HCV NS3 helicase inhibitor project, biochemical, NIH Clinical Collection (AID 743272; call rule not given here;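 note: HCV NS3 helicase with a Cy5 labelled single stranded DNA probe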); conditions: fluorescence interference counterscreen, stronger effect = lower value
# [9] = polyglutamine-triggered caspase-3 activation inhibitors, cell-based (AID 1583); conditions: polyglutamine-induced caspase-3 activation, cell assay; stronger effect = higher value;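 tested at 10 µM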
# [10] = suppressors of polyQ aggregation in yeast, 75Q-TubU reporter (AID 1593); conditions: Yeast 75Q polyglutamine aggregation reporter
# [11] = rescue of polyQ-huntingtin neuronal dysfunction in worms, whole organism, C. elegans mechanosensory neurons, N-terminal huntingtin (AID 1599); conditions: touch response, stronger effect = higher value
# [12] = inhibitors of mitochondrial cytochrome c release, biochemical, purified mitochondria (AID 1603); conditions: stronger effect = lower value;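 note: mouse liver mitochondria challenged with calcium chloride; signal normalized to the plate average as 100%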
# [13] = inhibitors of polyQ protein aggregation (AID 1604); conditions: polyglutamine-induced protein aggregation inhibition assay; stronger effect = higher value; tested at 2.5 µM
# [14] = protection against mutant huntingtin cytotoxicity, PC12 cells, LDH release (AID 1610); conditions: PC12 mutant huntingtin toxicity, final LDH at 4 uM, stronger effect = lower value
# [15] = enhancers of glutamate uptake in motor neurons, MN-1 cell line (AID 1612); conditions: MN-1 motor neuron cells, stronger effect = higher value;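 note: tested at 1 µM final; 0% = mean of DMSO vehicle wells on each plate; positive means more glutamate uptake than control and negative means less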
# [16] = suppressors of polyglutamine aggregation in yeast, 75Q-TubH (AID 1616); conditions: S. cerevisiae 75Q-TubH polyglutamine aggregation suppression; stronger effect = higher value
# [17] = circadian clock period modulators, cell-based, LOPAC library, luminescence reporter (AID 2774; call rule not given here;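 note: values are relative to mean of DMSO wells on each plate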); conditions: circadian reporter cells, at 7 µM, actives lie on both sides
# [18] = tested on: Hepatitis C virus NS3 helicase; experiment: HCV NS3 helicase inhibitors, primary screen, biochemical, fluorescence polarization, LOPAC1280 library (AID 687035; in the data active = inhibition above about 37%); conditions: Purified HCV NS3 helicase, Cy5-dT15 ssDNA binding fluorescence polarization; stronger effect = higher value; concentration not given here
# [19] = Cy5 fluorescence quenching or enhancement artefacts, artefact control for HCV NS3 helicase inhibitor project, biochemical, LOPAC1280 (AID 687037; call rule not given here); conditions: Cy5-DNA-NS3h complex fluorescence interference counterscreen
# [20] = viability rescue of complex I mutant cybrids, primary screen, cell-based, galactose medium, ATP luminescence (AID 1645843;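 active = z-score of at least 1.8 in each of two replicates, scored against plate mean and spread of sample wells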;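 note: positive z means more ATP and so rescue of galactose-driven cybrid death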); conditions: complex I mutant cybrid cells, 72 h, stronger effect = higher value
# [21] = stronger effect = lower value, cell number ratio, induced over uninduced
# [22] = measured here: relative caspase fold change +Dox/-Dox
# [23] = measured here: total cells with miR-34 induction, stronger effect = lower value
# [24] = measured here: total cells without miR-34 induction
# [25] = MELAS cybrid survival, CellTiter-Glo 48 h, stronger effect = higher value
# [26] = Rieske KO mouse fibroblast survival, CellTiter-Glo 72 h
compound,measurement,setting,value
CC[N+](CC)(CC)CCC(O)(c1ccccc1)C1CCCCC1 (centres undefined),survival,[1],3.08 (inactive)
same,parasite load remaining,[2],97.4% (inactive)
same,viability,[2],92.1%
same,fold change,[3]; [21],0.878 (inactive)
same,fold change,[3]; [22],0.741
same,cell count,[3]; [23],8200
same,cell count,[3]; [24],9350
same,z-score,[4]; [25],-0.675 (inactive)
same,z-score,[4]; [26],-0.626
OC(CCN1CCCCC1)(c1ccccc1)C1C[C@@H]2C=C[C@H]1C2 (some centres undefined),parasite load remaining,[2],24.7% (inactive)
same,viability,[2],105%
same,fold change,[3]; [21],0.888 (inactive)
same,fold change,[3]; [22],1.45
same,cell count,[3]; [23],8210
same,cell count,[3]; [24],9240
same,z-score,[4]; [25],-0.0819 (inactive)
same,z-score,[4]; [26],-0.0447
COc1ccc2cc([C@@H](C)C(=O)O)ccc2c1,survival,[1],10.1 (inactive)
same,parasite load remaining,[2],124% (inactive) and 104% (inactive)
same,viability,[2],101% and 92.4%
same,fluorescence ratio,[5],0.94 (inactive)
same,inhibition,[6],0.66% (inactive)
same,inhibition,[7],8.27% (inactive)
same,fluorescence ratio,[8],0.94 (inactive)
same,fold change,[3]; [21],0.747 (inactive)
same,fold change,[3]; [22],1.43
same,cell count,[3]; [23],6320
same,cell count,[3]; [24],8450
same,z-score,[4]; [25],-0.0303 (inactive)
same,z-score,[4]; [26],-0.487
O=C(O)C=Cc1ccc(O)c(O)c1,survival,[1],7.75 (inactive)
same,parasite load remaining,[2],59.8% (inactive)
same,viability,[2],95.6%
same,fold change,[3]; [21],0.886 (inactive) and 0.85 (inactive)
same,fold change,[3]; [22],1.16 and 0.929
same,cell count,[3]; [23],9150 and 8100
same,cell count,[3]; [24],10300 and 9530
same,z-score,[4]; [25],-0.35 (inactive)
same,z-score,[4]; [26],0.227
C=CCOc1ccccc1OCC(O)CNC(C)C (centres undefined),survival,[1],7.17 (inactive)
same,parasite load remaining,[2],73.5% (inactive)
same,viability,[2],76.9%
same,fold change,[3]; [21],0.94 (inactive)
same,fold change,[3]; [22],0.727
same,cell count,[3]; [23],9530
same,cell count,[3]; [24],10100
same,z-score,[4]; [25],0.73 (inactive)
same,z-score,[4]; [26],0.111
CN(C)C/C=C(\c1ccc(Br)cc1)c1cccnc1,parasite load remaining,[2],45.2% (inactive)
same,viability,[2],47.6%
same,fold change,[3]; [21],0.924 (inactive)
same,fold change,[3]; [22],0.86
same,cell count,[3]; [23],8480
same,cell count,[3]; [24],9180
same,z-score,[4]; [25],0.27 (inactive)
same,z-score,[4]; [26],0.193
CN[C@@H]1[C@H](O[C@H]2[C@H](O[C@@H]3[C@@H](O)[C@H](O)[C@@H](N=C(N)N)[C@H](O)[C@H]3N=C(N)N)O[C@@H](C)[C@]2(O)CO)O[C@@H](CO)[C@H](O)[C@H]1O,survival,[1],13.1 (inactive)
same,parasite load remaining,[2],58.9% (inactive) and 103% (inactive)
same,viability,[2],51% and 87.7%
same,fold change,[3]; [21],0.925 (inactive)
same,fold change,[3]; [22],1.1
same,cell count,[3]; [23],9160
same,cell count,[3]; [24],9910
same,z-score,[4]; [25],-0.905 (inactive)
same,z-score,[4]; [26],-0.0139
CC1CS(=O)(=O)CCN1N=Cc1ccc([N+](=O)[O-])o1 (centres undefined),survival,[1],3.75 (inactive)
same,parasite load remaining,[2],67.6% (inactive)
same,viability,[2],75.5%
same,fold change,[3]; [21],0.925 (inactive)
same,fold change,[3]; [22],0.621
same,cell count,[3]; [23],8950
same,cell count,[3]; [24],9680
same,z-score,[4]; [25],-0.298 (inactive)
same,z-score,[4]; [26],-0.374
CC(=O)O[C@]1(C(C)=O)CC[C@H]2[C@@H]3C=C(Cl)C4=CC(=O)C5CC5[C@]4(C)[C@H]3CC[C@@]21C (some centres undefined),survival,[1],12.6 (inactive)
same,parasite load remaining,[2],65.7% (inactive)
same,viability,[2],68.5%
same,fold change,[3]; [21],0.93 (inactive)
same,fold change,[3]; [22],0.98
same,cell count,[3]; [23],8920
same,cell count,[3]; [24],9590
same,z-score,[4]; [25],-0.145 (inactive)
same,z-score,[4]; [26],0.56
C=C1c2c(Cl)ccc(O)c2C(O)=C2C(=O)[C@]3(O)C(O)=C(C(N)=O)C(=O)[C@@H](N(C)C)[C@@H]3[C@@H](O)C12 (some centres undefined),parasite load remaining,[2],61.4% (inactive)
same,viability,[2],104%
same,fold change,[3]; [21],0.684 (active)
same,fold change,[3]; [22],2.93
same,cell count,[3]; [23],5870
same,cell count,[3]; [24],8580
same,z-score,[4]; [25],-2.33 (inactive)
same,z-score,[4]; [26],-2.53
C=CC[N@@+]12CC[C@]34c5ccccc5N5/C=C6\C7N(/C=C(\C53)[C@@H](C[C@@H]41)/C(=C/CO)C2)c1ccccc1[C@@]71CC[N@@+]2(CC=C)C/C(=C\CO)[C@@H]6C[C@@H]12 (some centres undefined),parasite load remaining,[2],122% (inactive)
same,viability,[2],74.4%
same,fold change,[3]; [21],0.909 (inactive)
same,fold change,[3]; [22],0.771
same,cell count,[3]; [23],9290
same,cell count,[3]; [24],10200
same,z-score,[4]; [25],0.0835 (inactive)
same,z-score,[4]; [26],-0.352
CC(=O)O[C@]1(C(C)=O)CC[C@H]2[C@@H]3C=C(C)C4=CC(=O)CC[C@@H]4[C@H]3CC[C@@]21C,parasite load remaining,[2],85.6% (inactive)
same,viability,[2],73.5%
same,fold change,[3]; [21],0.942 (inactive)
same,fold change,[3]; [22],0.745
same,cell count,[3]; [23],8790
same,cell count,[3]; [24],9330
same,z-score,[4]; [25],-0.763 (inactive)
same,z-score,[4]; [26],-0.219
CN[C@@H]1C(O[C@H]2O[C@H](CO)[C@@H](N)[C@H](O)[C@H]2O)O[C@H]2C[C@@H](N)[C@@H](O[C@H]3[C@H](O)[C@@H](O)[C@H](N)C[C@@H]3N)OC2[C@@H]1O (some centres undefined),parasite load remaining,[2],95.7% (inactive)
same,viability,[2],72.5%
same,fold change,[3]; [21],1.02 (inactive)
same,fold change,[3]; [22],0.823
same,cell count,[3]; [23],9080
same,cell count,[3]; [24],8920
same,z-score,[4]; [25],0.718 (inactive)
same,z-score,[4]; [26],-0.268
COc1cc(N)c(Cl)cc1C(=O)N[C@H]1CCN(CCCOc2ccc(F)cc2)C[C@H]1OC,parasite load remaining,[2],43.8% (inactive)
same,viability,[2],91.1%
same,fold change,[3]; [21],0.886 (inactive)
same,fold change,[3]; [22],2.08
same,cell count,[3]; [23],7400
same,cell count,[3]; [24],8350
same,z-score,[4]; [25],-0.0533 (inactive)
same,z-score,[4]; [26],0.31
CCCCCCCCCCCCCCCCCC(=O)OC(CC(=O)O)C[N+](C)(C)C (centres undefined),inhibition,[9],-2.46%
same,score,[10],0.53
same,rescue above control,[11],6.57
same,cytochrome c release ratio,[12],4.04
same,inhibition of aggregation,[13],52.4%
same,normalised LDH release,[14],0.986
same,glutamate uptake change,[15],-11.2%
same,aggregation suppression score,[16],-0.125
same,period change,[17],-0.05 h (inactive)
same,inhibition,[18],-2% (inactive)
same,fluorescence ratio (interference),[19],1 (inactive)
same,fold change,[3]; [21],0.979 (inactive)
same,fold change,[3]; [22],0.6
same,cell count,[3]; [23],4490
same,cell count,[3]; [24],4590
same,z-score,[20],-1.38 (inactive)
